TLR9-MyD88 block: TLR9-MyD88 interaction inhibition. inhibition, % at 4.98 µM. CHO BLA complementation TLR9-MyD88, CCF4 FRET ratio. 0.21% of 340,000 active;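 active = inhibition above the mean over all tested compounds plus 3 SD, cut at about 21% in these data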;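 also: 0% = DMSO only wells and 100% = clavulanate BLA inhibitor control wells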
Myeloid diff MLP: myeloid differentiation induction. ER-HoxA9 myeloid progenitors, lysozyme-GFP differentiation, flow cytometry. calls only at 10 µM. 1% of 360,000 active;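 active = normalized GFP-positive differentiation at or above the plate's own cutoff, the solvent-only control mean plus 3 SD; inconclusive = no clear call, values can overlap the other calls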;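 also: cells exposed to compound for four days before flow analysis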
TLR4 MyD88 comp: blocks binding of human TLR4 to MyD88 | AID 861 | 0.18% of 200,000 active | inhibition, % at 8.4 µM | O00206+Q99836 | HeLa CL3-4 TLR4/MyD88 BLA complementation, FRET ratio; in the data active = inhibition above about 25%;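 also: 0% = vehicle and 100% = reference inhibitor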
Target sequence (O00206 whole entry, looked up): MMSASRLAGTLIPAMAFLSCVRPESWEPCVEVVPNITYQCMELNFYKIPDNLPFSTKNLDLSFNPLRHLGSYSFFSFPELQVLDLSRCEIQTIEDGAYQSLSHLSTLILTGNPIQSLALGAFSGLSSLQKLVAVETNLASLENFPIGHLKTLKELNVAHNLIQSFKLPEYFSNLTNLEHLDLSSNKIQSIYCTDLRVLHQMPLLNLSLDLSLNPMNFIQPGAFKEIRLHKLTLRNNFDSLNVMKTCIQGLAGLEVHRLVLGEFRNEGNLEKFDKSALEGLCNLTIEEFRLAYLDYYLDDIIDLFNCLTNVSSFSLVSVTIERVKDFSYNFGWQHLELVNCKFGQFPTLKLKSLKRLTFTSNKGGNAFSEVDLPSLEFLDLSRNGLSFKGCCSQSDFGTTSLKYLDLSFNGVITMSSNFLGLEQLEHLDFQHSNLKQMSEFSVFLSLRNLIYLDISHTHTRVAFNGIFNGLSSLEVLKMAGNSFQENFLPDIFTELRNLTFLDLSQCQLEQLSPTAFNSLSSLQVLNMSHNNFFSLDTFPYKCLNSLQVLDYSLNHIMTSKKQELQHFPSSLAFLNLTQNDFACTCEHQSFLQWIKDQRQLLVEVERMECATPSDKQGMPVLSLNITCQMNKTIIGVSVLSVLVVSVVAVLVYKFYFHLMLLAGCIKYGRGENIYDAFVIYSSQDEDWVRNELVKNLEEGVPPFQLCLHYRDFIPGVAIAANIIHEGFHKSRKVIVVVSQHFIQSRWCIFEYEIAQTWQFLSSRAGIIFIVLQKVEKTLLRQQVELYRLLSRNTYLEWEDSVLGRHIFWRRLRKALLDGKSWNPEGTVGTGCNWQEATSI
Target sequence (Q99836 whole entry, looked up): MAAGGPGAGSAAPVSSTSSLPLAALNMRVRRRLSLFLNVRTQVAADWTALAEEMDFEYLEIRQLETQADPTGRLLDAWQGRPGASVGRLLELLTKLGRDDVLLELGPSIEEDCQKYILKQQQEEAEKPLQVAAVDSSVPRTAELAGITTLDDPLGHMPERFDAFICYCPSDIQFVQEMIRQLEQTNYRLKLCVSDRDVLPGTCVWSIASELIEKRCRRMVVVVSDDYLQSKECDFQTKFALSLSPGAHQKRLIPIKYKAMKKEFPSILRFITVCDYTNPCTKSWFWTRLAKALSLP
NOD2 RIPK2 PPI: NOD2-RIPK2 protein interaction inhibition; O43353; CHO BLA complementation NOD2-RIPK2, CCF4 ratio; inhibition, % at 4.98 µM; 0.38% of 360,000 active; AID 624267; in the data active = inhibition above about 21%;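 also: 0% = vehicle only and 100% = reference blocker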
Active calls of the source: *; i = inactive; ? = inconclusive; · = no result shown; + = active, no number; ! = a repeat was not active. An excerpt weighted towards active compounds, which were near 1.5% of everything screened.

SMILES	TLR9-MyD88 block	Myeloid diff MLP	TLR4 MyD88 comp	NOD2 RIPK2 PPI
CC(=O)Nc1cc(-c2ccccc2N(C)C)cn2c(-c3cccc(C(F)(F)F)c3)cnc12	·	+	·	-2
COc1ccc(C2=Nc3ccccc3N(C(=O)c3ccc4ncccc4c3)C2C(=O)NC(C)(C)C)cc1 (stereo not given)	·	i	·	0
COc1cccc2sc(=NC(=O)CS(=O)(=O)c3ccc(F)cc3)n(C)c12	0	i	·	-10
COc1cccc(C(NC(C)=O)c2nc(-c3cccc(C#N)c3)cs2)c1 (stereo not given)	·	i	·	-14
COC(=O)[C@@]12C[C@@H](CC(=O)N3CCOCC3)C(=O)N(Cc3ccc4c(c3)OCO4)C1=CCC(C)(C)C2	·	i	·	-7
COc1ccc(OC)c(N(CC(=O)N2CCCC2)S(=O)(=O)c2ccc(OC)c(OC)c2)c1	4	i	-5	-7
COc1ccccc1CNCC(O)(c1ccc(Cl)cc1)c1ccc(Cl)cc1	-9	+	10	-6
Cc1cc(C)cc(NC(=O)CCC(=O)Nc2nnc(C(C)C)s2)c1	2	+	·	-9
COC(=O)C1=C(C)N(CC2CC2)C(=NCc2cccc(C(F)(F)F)c2)N[C@H]1c1ccccc1	-1	+	·	8
c1ccc2c(c1)CC1(CCCCC1)n1nnnc1-2	-22	+	-8	-1
O=C(CN1C(=O)C2CCCCC2C1=O)N1CCN(c2ccccc2)CC1 (stereo not given)	-10	i	5	-3
COc1ccc(NS(=O)(=O)c2cc(N)ccc2N2CCCCC2)cc1	-12	i	·	-7
O=c1cnnc(Nc2cccc(F)c2)[nH]1	6	+	-3	9
COc1ccc(-c2nc3ccc(C)cn3c2Cc2ccsc2)cc1OC	·	i	·	4
N#C/C(=C\c1ccc(-c2ccc(C(=O)O)cc2)o1)c1nc2ccccc2[nH]1	0	+	4	5
O=C(NC1CCCc2ccccc21)c1n[nH]c(=O)c2ccccc12 (stereo not given)	9	+	0	6
CCc1ccc(C2=NN(S(C)(=O)=O)C(c3cccs3)C2)cc1 (stereo not given)	-2	+	4	-13
Cc1ccc2c(CN3CCCc4ccccc43)cc(=O)oc2c1C	3	+	15	0
COc1cc2c(cc1N/C=C(\C#N)c1nc(-c3ccccc3)cs1)oc1ccccc12	-5	+	11	0
CN1CCN(c2ccccc2NC(=O)c2cc3ccccc3o2)CC1	-8	+	5	-1
CCCNC(=O)c1ccccc1NC(=O)c1ccccc1N(C)S(C)(=O)=O	-8	i	-2	1
CC1CCN(C2=NC(=O)/C(=C/c3ccccc3F)S2)CC1	-9	i	·	-4
CCOc1ccccc1NC(=O)Cn1c(C)cc(COC)c(C#N)c1=O	-5	i	-3	2
CCCCNC(=O)c1[nH]c(=O)cnc1-c1ccccc1	·	i	·	-1
C[C@@H]1CCCCO[C@H](CN(C)S(=O)(=O)c2ccccc2)[C@@H](C)CN([C@H](C)CO)C(=O)c2cc(NC(=O)Cc3ccccc3)ccc2O1	3	i	·	15
SMILES	TLR9-MyD88 block	Myeloid diff MLP	TLR4 MyD88 comp	NOD2 RIPK2 PPI
c1cc2c3c(cccc3c1)C(N1CCN(C3=Nc4cccc5cccc3c45)CC1)=N2	·	·	11	·
Cc1c(C(=O)NCc2ccc(Cl)c(Cl)c2)sc(=O)n1Cc1ccc(S(=O)(=O)N(C)C)cc1	·	?	·	16
COc1ccc(-c2csc3ncnc(Sc4nnnn4C)c23)cc1	-12	+	·	2
COC(=O)C1=CN(c2ccc3c(c2)OCO3)C(N)=C(C#N)C1c1ccc(-c2ccccc2)cc1 (stereo not given)	·	i	·	-18
CC(=O)Nc1ccccc1OCC(=O)N(Cc1ccccc1)C(C)C	-1	+	2	-1
CCc1ccc(CNC(=O)C2CCCN(S(=O)(=O)N3CC(C)CC(C)C3)C2)cc1 (stereo not given)	3	+	·	6
COc1ccc(/C=C/c2nc3ccccc3c(=O)o2)cc1	3	i	·	7
O=C1CCCCC1Nc1ccc2ccccc2c1 (stereo not given)	3	i	·	-3
COC(=O)/C=C1/S/C(=N/NC(=O)c2ccc(OC)cc2)NC1=O	-12	i	·	9
Cc1ccc(-n2nnnc2SCC(=O)c2c(N)n(C3CC3)c(=O)[nH]c2=O)cc1	-2	+	·	1
COc1ccc(-c2cc(NC=O)c3ncc(-c4cccc(C(=O)NCCN(C)C)c4)n3c2)cc1	·	+	·	-11
Cc1ccc(-c2cn(-c3ccc(SC(F)F)cc3)c3[n+]2CCC3)cc1	-1	+	-6	3
N#Cc1c(N)nc(Sc2ccc(Cl)cc2)c(C#N)c1-c1ccccc1Cl	0	+	·	5
CC(Oc1cccc(Cl)c1)C(=O)Nc1ccc(S(=O)(=O)N(C)C2CCN(C)CC2)cc1 (stereo not given)	6	+	·	0
COC(=O)[C@]12CCCCC=C1N(CCc1ccc(OC)c(OC)c1)C(=O)[C@H](CC(=O)NCCc1ccccc1OC)C2	·	i	·	2
Nc1ccc2c(c1)Cc1cc(N)c(Cl)cc1-2	-13	i	·	-16
Cc1ccc2nc(-c3ccc(Cl)cc3)c(Cc3ccccn3)n2c1	·	i	·	-7
N#Cc1cc2c(=O)n3ccccc3nc2n(Cc2cccnc2)c1=O	-12	i	·	-11
COc1ccc(C(=O)Nc2cc(-c3ccccc3)nn2-c2ccccc2F)cc1	-3	+	·	-8
Cc1nn(Cc2cccc(C(=O)Nc3ccn(Cc4ccccc4)n3)c2)c(C)c1[N+](=O)[O-]	7	+	4	-1
CC(C)[C@@H]1O[C@H](CCc2ccccc2)CC2=C1C(=O)OC(C)(C)O2	·	i	·	0
COCC(C)n1c(-c2ccc3c(c2)NC(=O)CO3)csc1=Nc1ccc(OC(F)F)cc1 (stereo not given)	-9	+!	-14	-11
Cc1cc(C)n(CC(O)Cn2c(C)c(C)c3ccccc32)n1 (stereo not given)	-6	+	3	-5
COc1ccc(CCN2C(=O)CSC2=Nc2ccc(C(C)C)cc2)cc1OC	·	+	·	-3
CN(Cc1ccccc1)C(=O)[C@@H]1CCCN1C(=O)[C@@H]1CCCN1C(=O)c1cccc(Cl)c1	·	i	·	-11
SMILES	TLR9-MyD88 block	Myeloid diff MLP	TLR4 MyD88 comp	NOD2 RIPK2 PPI
COc1ccc(/C=C/c2ccc3ccccc3[n+]2C)cc1OC	4	+	·	3
Cc1ccccc1NC(=O)C1C2CCCCC21 (stereo not given)	-15	i	·	1
CCc1nc2ccc(C(=O)Nc3cccc(OCC(=O)N(C)C)c3)cn2c1N(C)Cc1cc2ccccc2s1	·	i	·	-10
Cc1nn(CCc2nn[nH]n2)c2nc(-c3ccc(C4CCCCC4)cc3)cc(C(F)(F)F)c12	-5	+	-8	0
O=c1c(O)c(-c2ccccc2)oc2ccccc12	9	i	·	13
COc1ccc(C(=O)C2CCCN(Cc3ccc(C#CCCO)cc3)C2)cc1F (stereo not given)	16	+	2	-1
O=c1cc(CN(Cc2ccccc2)Cc2ccccc2)c2c(ccc3ccccc32)o1	·	i	·	2
COc1ccc(S(=O)(=O)N2CCC[C@H]2C(=O)N2CCC[C@H]2C(=O)NCc2ccncc2)cc1C	·	i	·	-4
CC(C)COC(=O)C(C#N)c1nc2ccccc2nc1N1CCN(Cc2ccc3c(c2)OCO3)CC1 (stereo not given)	-5	i	-1	6

Screening results from PubChem.
